# Data taken from PubChem BioAssay (NCI).
# This is part of a sample that, as a whole, favours compounds with a hit. Of some 83,000 tested, about 20% had one in any assay.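 Results are percent growth after 48 hours of single-concentration exposure. 100 means growth as in untreated cells, lower positive values show inhibition; negative values down to -100 show cell death.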 A number with no mark means an inactive call. Calls of active or inactive are those of the source. How the source made its calls: active means growth percent below 10; inactive means the rest.
# Assays:
# Assay in all cases: NCI-60 one-dose screen, 48 h (100 = growth as untreated, 0 = no growth, -100 = all killed)
# Conditions in all cases: 10 µM unless noted
# T-47D breast = system: T-47D breast
# BT-549 breast = system: BT-549 breast
# MDA-MB-435 melanoma = system: MDA-MB-435 melanoma
# SW-620 colon = system: SW-620 colon
# MCF7 breast = system: MCF7 breast
# HCC-2998 colon = system: HCC-2998 colon
# KM12 colon = system: KM12 colon
# HCT-116 colon = system: HCT-116 colon
Compound,growth (T-47D breast),growth (BT-549 breast),growth (MDA-MB-435 melanoma),growth (SW-620 colon),growth (MCF7 breast),growth (HCC-2998 colon),growth (KM12 colon),growth (HCT-116 colon)
CCOC(=O)c1c(NC(=O)c2ccccc2)sc2c3c(ccc12)OCN(C)C3,-10.1% (active),62.2%,-88.5% (active),-42.3% (active),-50.6% (active),-85% (active),8.58% (active),
O=C(/C=C/c1ccccc1)c1ccc(-n2cc(CN3CCN(c4cc5c(cc4F)c(=O)c(C(=O)O)cn5C4CC4)CC3)nn2)cc1,92.9%,76.7%,,83.7%,58.2%,88.3%,73.7%,6.95% (active)
C=C1C(=O)O[C@H]2[C@H]1CC/C(COC(=O)NCc1ccc(Cn3c(=O)sn(-c4ccccc4)c3=O)cc1)=C\CC[C@@]1(C)O[C@@H]21,57.7%,51.3%,,-13% (active),15.4%,75.2%,96.8%,5.85% (active)
CC(C)(C)c1ccc(S(=O)(=O)Oc2ccc(-c3sc4cc(OS(=O)(=O)c5ccc(C(C)(C)C)cc5)ccc4c3C(=O)c3ccc(OCCN4CCCCC4)cc3)cc2)cc1,79.1%,97.7%,,101%,96.8%,98.1%,95.5%,91.6%
CNCCCNc1nc2ccccc2c2c(=O)c3cc(Cl)ccc3sc12,48.5%,92.4%,,-87% (active),-77.3% (active),-89.8% (active),-24.6% (active),-92.1% (active)
Cc1ccc2c(c1)nc(C)n2-c1ncnc2c1CC(C)c1cc(O)ccc1N2C (centres undefined),33.6%,40.8%,,21.5%,19.8%,78.4%,35.6%,15.4%
O=C(NCc1ccc(Cn2c(=O)sn(-c3ccccc3)c2=O)cc1)OCc1ccc2cccc(O)c2n1,-41.7% (active),-85% (active),,-62.2% (active),-43.2% (active),-71.6% (active),-15.1% (active),-87% (active)
O=C(/C=C/C12c3ccccc3C(c3ccccc31)C1C(=O)NC(=O)C12)c1ccco1 (centres undefined),18.6%,19.3%,,27.4%,12.8%,103%,12.9%,7.57% (active)
CS(=O)/C(C#N)=C\C=C\c1cccc(Cl)c1 (centres undefined),16.5%,9.95% (active),,14.9%,12.9%,-31.1% (active),12.5%,-28.1% (active)
CNC(=O)c1cc(Oc2ccc3c(c2)sc2nc(-c4ccc(Cl)c(C(F)(F)F)c4)cn23)ccn1,25.7%,45.9%,,68.6%,36.8%,80.5%,82.6%,41%
COc1ccc(/C=N/Nc2c3ccccc3nc3ccccc23)cc1,87.5%,,97%,97.7%,81.9%,105%,91.4%,97.4%
COc1cc(C=C2C(=O)NC(=S)NC2=O)cc(CN2CCCC2)c1O,110%,,100%,108%,96.1%,110%,110%,113%
CC1(C)CC[C@]23CC[C@]4(C)[C@H](CC[C@@H]5[C@@]6(C)CCNCC(C)(C)[C@@H]6CC[C@]54C)[C@H]2[C@H]1OC3,77.8%,,86.5%,49.9%,91.5%,28.6%,81.4%,55%
Cc1ccc(S(=O)(=O)OCC#CCOS(=O)(=O)c2ccc(C)cc2)cc1,-22.9% (active),,49.3%,51.2%,31%,81.6%,60.9%,24.7%
COc1cccc(-c2cn3nc(-c4cn(C)c5ccccc45)sc3n2)c1,89.9%,,,89.7%,79.5%,93.5%,72.6%,91.7%
C=C(C)[C@@H]1CC[C@]2(C)[C@H](C=CC3=C4C[C@@](C)(CO)CC[C@]4(C)CC[C@]32C)[C@@]1(C)CCCN,-43.7% (active),,-96.8% (active),-80.8% (active),-78.5% (active),-92% (active),-71.7% (active),-86.5% (active)
Cc1cc(=O)oc2cc(Oc3nc(Br)cn4c(Br)cnc34)ccc12,53.7%,,87.2%,116%,22.2%,105%,78.9%,55.5%
COc1ccc2c(c1)c(-c1nc(-c3ccc4ccccc4c3)cs1)cn2C,58%,,70.1%,73.4%,30.8%,99.5%,67.4%,87.9%
O=C(c1cccc(N2CCOCC2)n1)c1c[nH]c2ccccc12,70.7%,,99.7%,94.1%,66%,113%,90.5%,97.7%
COc1ccc(-c2nc3c(c(-c4ccc(Cl)cc4)nn3-c3ccccc3)c(-c3ccccc3)c2C#N)cc1,94.3%,,105%,104%,96%,115%,98.5%,101%
CCn1cc(Cc2cc(C(=O)Nc3cc4cc(OC)c(OC)cc4c(C)n3)ccc2Cl)cn1,19.8%,,2.12% (active),38.3%,18.5%,65.1%,37.7%,10.3%
Fc1cccc(CNc2c3ccccc3nc3ccccc23)c1,42.7%,,48.9%,22%,7.9% (active),29.9%,48.6%,13.4%
C[C@@H]1NC(=O)[C@H](Cc2ccccc2)N(Cc2cccnc2)C1=O,94.6%,,104%,97.2%,91.5%,106%,103%,71%
COc1ccc(-c2nc(SCC(=O)Nc3nc4ccc(C)cc4s3)[nH]c(=O)c2C#N)cc1OC,94.8%,,101%,96.2%,95.6%,105%,102%,94.8%
Nc1c(Br)cc2c(c1Br)Cc1cc([N+](=O)[O-])ccc1-2,58.3%,,108%,103%,33.8%,104%,99.1%,95.3%
C=C(C)[C@@H]1CC[C@]2(C(=O)Nc3ccccn3)CC[C@]3(C)[C@H](CC[C@@H]4[C@@]5(C)CCCNC(C)(C)[C@@H]5CC[C@]43C)[C@@H]12,25.9%,,2.12% (active),-31.7% (active),8.22% (active),5.09% (active),10.6%,-43.4% (active)
Clc1ccc(Nc2ncc(Cc3cccc(Cl)c3Cl)s2)cc1,77.9%,,105%,101%,90.9%,101%,101%,92.8%

Compound,growth (T-47D breast),growth (BT-549 breast),growth (MDA-MB-435 melanoma),growth (SW-620 colon),growth (MCF7 breast),growth (HCC-2998 colon),growth (KM12 colon),growth (HCT-116 colon)
COCCn1cc(-c2nc(-c3cn(CCOC)c4ncccc34)cs2)c2cc(F)ccc21,-11.9% (active),,59.1%,90.7%,7.84% (active),42.1%,10.6%,61.8%
CC1SC(c2ccccc2O)N(NC(=O)CCC(=O)c2nc3ncccc3[nH]2)C1=O (centres undefined),93.6%,,102%,92.6%,98.7%,92.9%,95.2%,91.2%
Cc1cccc(NC(=O)Cn2cc(CN3CCN(c4ccnc5cc(Cl)ccc45)CC3)nn2)c1,83.8%,,93.4%,90.1%,88.2%,102%,81.6%,
N#Cc1c(-c2ccc(Br)cc2)nc2c(N=Nc3ccc(S(N)(=O)=O)cc3)c(N)nn2c1N,31.5%,,,44.1%,31.6%,61.8%,51.8%,24.9%
Cc1ccc(S(=O)(=O)c2nc(-c3ccccc3)oc2SCC(N)=O)cc1,76.3%,,105%,104%,96%,105%,97.9%,85.7%
CCCN(CCSSCCNc1nc(N(C)O)nc(N(C)O)n1)c1nc(N(C)O)nc(N(C)O)n1,61.9%,,95.1%,75.1%,83.2%,59.8%,48.2%,41%
Cc1cc(Cl)nc(N2CCN(CCNc3ccnc4cc(Cl)ccc34)CC2)n1,19.5%,47%,,45.3%,26.8%,-3.07% (active),55.7%,
COc1ccc(C=Nc2c(C(=O)Nc3cccc(Cl)c3C)sc3nc(C)c(C(=O)/C=C/c4ccc(OC)cc4)cc23)cc1,24.3%,,-65.8% (active),12.4%,11.8%,57.6%,12.4%,23%
COc1cc(N2C(=O)[C@H](Cl)C2c2ccc(SC)cc2)cc(OC)c1OC (some centres undefined),49.1%,,-26.3% (active),24.3%,12.4%,7.52% (active),14.4%,-17.2% (active)
COc1cc(/C=C/C(=O)c2cccc(-n3cc(-c4ccc(Cl)cc4)[nH]c3=O)c2)ccc1O,62.2%,,21.4%,16%,9.8% (active),66.8%,6.79% (active),21.5%
Cc1ccc2c(c1)sc1nc(-c3c[nH]c4ccccc34)c(Nc3ccccc3)n12,96%,,97%,94.7%,98.4%,106%,105%,104%
COc1ccc(C/C(C)=C(\c2ccc(Cl)cc2)c2ccc(OCCCN(C)C)cc2)cc1,62.1%,,82.6%,60.8%,16.2%,47.1%,68.6%,60.3%
Cn1cc(-c2nc3c(F)cc4[nH]ncc4c3c3c2CCCC3)c(C(F)(F)F)n1,39.9%,,14%,18.6%,24.6%,65.3%,24.2%,15.1%
CN(C)CCCNC(=O)c1cncnc1Nc1ccc2c(ccn2Cc2cccc(F)c2)c1,101%,92.2%,,88.3%,71.4%,97.6%,98%,
COc1cc(C[C@H]2COc3cc(O)cc(O)c3C2=O)ccc1O,31.3%,,-22.5% (active),23.1%,22.6%,88.2%,24.7%,12.6%
CCN(CC)CCCNc1cc(OC)c(OC)c2cccnc12,33.8%,,42.3%,58.4%,31.4%,76.1%,84.1%,9.79% (active)
Nc1ccc(Br)cc1C(F)(F)F,96.7%,107%,,111%,106%,114%,112%,103%
COC12C=C/C(=C(/C(=O)OCc3csc(SC)n3)C(=O)CCCCCCCCC3(OC)C=C/C(=C(/C(=O)OCc4cnc(SC)s4)C(=O)CCCCCCCC1)O3)O2 (centres undefined),41.9%,,10%,27.6%,23.3%,-62.4% (active),18.1%,7.05% (active)
O=c1oc2c(cc1-c1ccccc1)c(=O)[nH]c1ccccc12,95.4%,,97.7%,105%,87.3%,105%,101%,97.1%
CCC(C)(C)c1ccc(Nc2ccc(Nc3ccc(C(C)(C)CC)cc3)cc2)cc1,58.4%,,97.1%,85.5%,80%,101%,89.9%,60.5%
COC(=O)[C@]1(C)CCC[C@]2(C)[C@H]3C[C@@H]4[C@H]5[C@@H]6CC/C(=N\OCC/C(N)=N/O)[C@H]5[C@@]3(CC[C@H]21)CC4(C(C)C)O6,50%,,82.9%,64.3%,55.9%,90.4%,76%,52.6%
C=C1CC[C@@H]2C(C)(C)[C@H](O)CC[C@@]2(C)[C@@H]1COc1ccc2ccc(=O)oc2c1,7.88% (active),,64.4%,89.5%,53.9%,95.4%,28.2%,64.1%
Cc1nc([P+](c2ccccc2)(c2ccccc2)c2ccccc2)c(N2CCCCC2)o1,-0.433% (active),,21.3%,37%,10.9%,31.6%,10.1%,10.9%
COc1cc(OC)c2c(=O)c3c(CC=C(C)C)cc(OC)c(O)c3oc2c1,,77.5%,53.9%,99.7%,78.5%,106%,66.4%,
CN1C(=O)N2CN3CCCN(C3)CN3C(=S)NC1C23 (centres undefined),,117%,106%,101%,95.4%,103%,104%,106%
C#COc1cccc(Nc2ncnc3cc(NC(=O)[C@H](C)Cl)ccc23)c1,,,-25.1% [6.25 µM] (active),14.5% [6.25 µM],11.3% [6.25 µM],5.81% [6.25 µM] (active),17.8% [6.25 µM],7.41% [6.25 µM] (active)
